PubChem BioAssay (EPA / NIEHS)
Records with an inconclusive call do not appear. Activity calls are given as the source filed them. Rule for the calls: active = hit-call score of the fitted dose curve at least 0.9, where 1 is the maximum; inconclusive = response in the unintended direction; inactive = score below 0.9.

Molecular target: Nuclear receptor subfamily 1 group I member 2 (Homo sapiens) (UniProt O75469)
Experiment: ATG_PXR_TRANS: Attagene TRANS-FACTORIAL HepG2 Assay for human Pregnane X Receptor (PXR) (AID 2283008)
Procedure, shortened: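 Trans-factorial format: exogenous NR-Gal4 fusion activity, not endogenous factor, in transfected human HepG2 liver cells. After 24 h dosing, RNA isolated, reverse-transcribed, amplified and resolved by capillary electrophoresis; induction scored versus DMSO.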

Chain of Nuclear receptor subfamily 1 group I member 2 (Homo sapiens) (O75469 whole entry, looked up): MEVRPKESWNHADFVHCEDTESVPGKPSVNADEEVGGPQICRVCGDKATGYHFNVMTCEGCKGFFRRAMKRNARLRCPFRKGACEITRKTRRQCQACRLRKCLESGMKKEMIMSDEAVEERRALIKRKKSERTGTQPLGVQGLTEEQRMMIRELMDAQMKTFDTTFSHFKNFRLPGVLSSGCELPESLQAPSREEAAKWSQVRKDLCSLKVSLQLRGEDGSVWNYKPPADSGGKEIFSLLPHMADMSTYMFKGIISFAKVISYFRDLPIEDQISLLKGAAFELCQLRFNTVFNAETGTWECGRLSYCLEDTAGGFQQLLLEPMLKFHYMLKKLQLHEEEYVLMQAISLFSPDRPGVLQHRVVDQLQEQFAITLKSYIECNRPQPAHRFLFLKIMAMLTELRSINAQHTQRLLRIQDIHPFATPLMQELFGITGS

outcome, inactive:
C[N+](C)(C)CCCCCC[N+](C)(C)C
CCCCCCCC(=O)OCCCCCC
N#Cc1cscn1
C=CC(C)C#N (configuration not stated)
CCN(CC)C(=O)N(CC)CC
COC(=O)c1ccc(OC)cc1
CCCCC1CCC(O)CC1 (configuration not stated)
CCCCCCCCCC(=O)OC
OCc1cccc(Oc2ccccc2)c1
CC=CC=CCOC(=O)C(C)C
CC1CCC(C(C)C)C(O)C1 (configuration not stated)
CCOc1ccc(N=Nc2ccc(C=Cc3ccc(N=Nc4ccc(OCC)cc4)cc3S(=O)(=O)O)c(S(=O)(=O)O)c2)cc1
COS(=O)(=O)O

AC50, active:
Nc1c(S(=O)(=O)O)cc(Br)c2c1C(=O)c1ccccc1C2=O 40.2 µM
O=C1OC[C@H](Cc2cccc(O)c2)[C@H]1Cc1cccc(O)c1 7.35 µM
CC1(C)C2=CCCC(C)(C)[C@]23CC[C@H]1C3 1.31 µM
CC1=C(Br)C(=O)C(Br)=C/C1=C(/c1ccccc1S(=O)(=O)O)c1cc(Br)c(O)c(Br)c1C 29.6 µM
CC(C)(N=C=O)c1cccc(C(C)(C)N=C=O)c1 11.3 µM
CCOC(=O)C(C#N)=C(c1ccccc1)c1ccccc1 1.24 µM
CC(=O)c1c(C)c([N+](=O)[O-])c(C(C)(C)C)c([N+](=O)[O-])c1C 1.84 µM
CC1(C)CCC[C@]2(C)[C@H]3CCO[C@]3(C)CC[C@@H]12 32.6 µM
Clc1cc(Cl)c(-c2c(Cl)c(Cl)cc(Cl)c2Cl)cc1Cl 4.6 µM

Molecular target: human Retinoic Acid Receptor gamma (RARg), RARG (gene 5916) (UniProt P13631)
Experiment: ATG_RARg_TRANS: Attagene TRANS-FACTORIAL HepG2 Assay for human Retinoic Acid Receptor gamma (RARg) (AID 2283009)
Procedure, shortened: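 Readout: reporter transcript levels via RT-PCR, 6-FAM primer-extension labelling, HpaI digestion and capillary electrophoresis. Cells: HepG2 carrying transfected RARg-GAL4 chimera plus UAS reporter set. Dosing 24 h; DMSO negative control.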

Chain of human Retinoic Acid Receptor gamma (RARg), RARG (gene 5916) (P13631 whole entry, looked up): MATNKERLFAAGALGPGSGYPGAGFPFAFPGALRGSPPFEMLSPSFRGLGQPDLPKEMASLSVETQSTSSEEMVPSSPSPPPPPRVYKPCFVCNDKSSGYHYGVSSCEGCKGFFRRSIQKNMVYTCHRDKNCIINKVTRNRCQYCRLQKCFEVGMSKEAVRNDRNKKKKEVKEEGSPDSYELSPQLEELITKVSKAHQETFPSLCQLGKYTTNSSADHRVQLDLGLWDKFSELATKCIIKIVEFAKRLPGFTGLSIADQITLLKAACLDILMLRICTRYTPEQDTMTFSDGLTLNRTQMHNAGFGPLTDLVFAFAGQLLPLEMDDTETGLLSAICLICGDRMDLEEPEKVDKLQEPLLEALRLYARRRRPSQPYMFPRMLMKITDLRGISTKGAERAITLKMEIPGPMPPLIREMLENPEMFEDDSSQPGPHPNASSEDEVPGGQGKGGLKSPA

outcome, inactive:
CCCCCCCC(=O)OCCCCCC
C#CC(C)(O)CC(C)C (configuration not stated)
C=CC(C)C#N (configuration not stated)
CCN(CC)C(=O)N(CC)CC
CCOC(=O)CN
CC(=O)O[C@@H]1CC2CCC1(C)C2(C)C (some centres not stated)
O=C1OC[C@H](Cc2cccc(O)c2)[C@H]1Cc1cccc(O)c1
CCCCC1CCC(O)CC1 (configuration not stated)
CC1(C)C2=CCCC(C)(C)[C@]23CC[C@H]1C3
CC1=C(Br)C(=O)C(Br)=C/C1=C(/c1ccccc1S(=O)(=O)O)c1cc(Br)c(O)c(Br)c1C
CC1CCC(C(C)C)C(O)C1 (configuration not stated)
CCC(C)=O
CCOc1ccc(N=Nc2ccc(C=Cc3ccc(N=Nc4ccc(OCC)cc4)cc3S(=O)(=O)O)c(S(=O)(=O)O)c2)cc1
COc1cc(C(C)C)ccc1C
CC(=O)c1c(C)c([N+](=O)[O-])c(C(C)(C)C)c([N+](=O)[O-])c1C
CC1(C)CCC[C@]2(C)[C@H]3CCO[C@]3(C)CC[C@@H]12

Molecular target: human RAR-related Orphan Receptor beta (RORb), RORB (gene 6096) (UniProt Q92753)
Experiment: ATG_RORb_TRANS: Attagene TRANS-FACTORIAL HepG2 Assay for human RAR-related Orphan Receptor beta (RORb) (AID 2283010)
Procedure, shortened: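 HepG2, transient MRTU transfection (GAL4-UAS reporters, exogenous NR-Gal4 chimeras); 24 h compound exposure; total RNA → RT-PCR → 6-FAM primer extension → HpaI digest → CE fluorescence. Positive direction vs DMSO baseline.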

Chain of human RAR-related Orphan Receptor beta (RORb), RORB (gene 6096) (Q92753 whole entry, looked up): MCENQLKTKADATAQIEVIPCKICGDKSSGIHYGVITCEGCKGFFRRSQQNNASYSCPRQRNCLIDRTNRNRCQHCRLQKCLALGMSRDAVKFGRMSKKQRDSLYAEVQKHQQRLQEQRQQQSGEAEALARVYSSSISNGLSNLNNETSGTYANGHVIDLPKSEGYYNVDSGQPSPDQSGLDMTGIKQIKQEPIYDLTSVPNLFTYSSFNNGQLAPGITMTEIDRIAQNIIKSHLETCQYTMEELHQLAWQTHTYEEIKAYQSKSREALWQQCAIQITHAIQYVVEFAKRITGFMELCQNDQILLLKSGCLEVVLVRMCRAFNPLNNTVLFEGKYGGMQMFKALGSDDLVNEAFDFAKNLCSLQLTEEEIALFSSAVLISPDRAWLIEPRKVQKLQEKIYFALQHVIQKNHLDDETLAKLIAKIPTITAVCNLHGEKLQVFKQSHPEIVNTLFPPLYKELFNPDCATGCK

outcome, inactive:
C#CC(C)(O)CC(C)C (configuration not stated)
CCOC(=O)CN
CC(=O)O[C@@H]1CC2CCC1(C)C2(C)C (some centres not stated)
O=C1OC[C@H](Cc2cccc(O)c2)[C@H]1Cc1cccc(O)c1
ON=C1CCCCC1
CC1(C)C2=CCCC(C)(C)[C@]23CC[C@H]1C3
CC1=C(Br)C(=O)C(Br)=C/C1=C(/c1ccccc1S(=O)(=O)O)c1cc(Br)c(O)c(Br)c1C
CC(=O)C(C)O (configuration not stated)
CS(=O)(=O)OCCCCOS(C)(=O)=O
CC(C)(N=C=O)c1cccc(C(C)(C)N=C=O)c1
COCCOCCOCCO
CCC(=O)OCCOc1ccccc1
O=C(CS)OCCOC(=O)CS
CC1(C)CCC[C@]2(C)[C@H]3CCO[C@]3(C)CC[C@@H]12
Clc1cc(Cl)c(-c2c(Cl)c(Cl)cc(Cl)c2Cl)cc1Cl

Molecular target: human RAR-related Orphan Receptor gamma (RORg), RORC (gene 6097) (UniProt P51449)
Experiment: ATG_RORg_TRANS: Attagene TRANS-FACTORIAL HepG2 Assay for human RAR-related Orphan Receptor gamma (RORg) (AID 2283011);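 for AC50: potency for induction of reporter transcripts above DMSO so activators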
Procedure, shortened: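 Chimeric RORg-Gal4 transactivation in transfected HepG2; 24 h exposure; RT-PCR/capillary electrophoresis readout of reporter mRNA, DMSO baseline.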

Chain of human RAR-related Orphan Receptor gamma (RORg), RORC (gene 6097) (P51449 whole entry, looked up): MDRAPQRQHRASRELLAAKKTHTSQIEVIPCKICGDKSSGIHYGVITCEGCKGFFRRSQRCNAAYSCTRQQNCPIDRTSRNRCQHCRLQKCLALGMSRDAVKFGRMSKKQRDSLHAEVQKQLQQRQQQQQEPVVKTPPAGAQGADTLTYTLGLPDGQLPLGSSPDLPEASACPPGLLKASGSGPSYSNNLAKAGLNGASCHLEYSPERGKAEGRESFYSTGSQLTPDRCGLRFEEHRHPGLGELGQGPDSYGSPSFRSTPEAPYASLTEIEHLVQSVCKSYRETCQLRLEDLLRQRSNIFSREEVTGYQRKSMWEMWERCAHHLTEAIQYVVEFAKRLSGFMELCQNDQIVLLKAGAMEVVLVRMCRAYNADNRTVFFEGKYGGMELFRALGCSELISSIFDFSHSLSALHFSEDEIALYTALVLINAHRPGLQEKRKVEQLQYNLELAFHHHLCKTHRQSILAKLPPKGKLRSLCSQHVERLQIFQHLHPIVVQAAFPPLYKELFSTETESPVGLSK

outcome, inactive:
CCCCCCCC(=O)OCCCCCC
C=CC(C)C#N (configuration not stated)
CCN(CC)C(=O)N(CC)CC
ON=C1CCCCC1
CCCCCCCCCC(=O)OC
CC(=O)CC(=O)Nc1ccc(C)cc1C
CCCCCCOC(=O)C(C)C
CC=CC=CCOC(=O)C(C)C
CC1CCC(C(C)C)C(O)C1 (configuration not stated)
CS(=O)(=O)OCCCCOS(C)(=O)=O
COCCOCCOCCO
COc1cc(C(C)C)ccc1C

AC50, active:
O=C(CS)OCCOC(=O)CS 67 µM

Molecular target: Retinoic acid receptor RXR-alpha (Homo sapiens) (UniProt P19793)
Experiment: ATG_RXRa_TRANS: Attagene TRANS-FACTORIAL HepG2 Assay for human Retinoid X Receptor alpha (RXRa) (AID 2283012)
Procedure, shortened: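 Read-out: fluorescent reporter-transcript fragments quantified by capillary electrophoresis after RT-PCR. Transiently transfected HepG2 cells carrying GAL4-UAS reporters and NR-GAL4 chimeras were exposed to chemical for 24 h; activity scored as increase over DMSO.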

Chain of Retinoic acid receptor RXR-alpha (Homo sapiens) (P19793 whole entry, looked up): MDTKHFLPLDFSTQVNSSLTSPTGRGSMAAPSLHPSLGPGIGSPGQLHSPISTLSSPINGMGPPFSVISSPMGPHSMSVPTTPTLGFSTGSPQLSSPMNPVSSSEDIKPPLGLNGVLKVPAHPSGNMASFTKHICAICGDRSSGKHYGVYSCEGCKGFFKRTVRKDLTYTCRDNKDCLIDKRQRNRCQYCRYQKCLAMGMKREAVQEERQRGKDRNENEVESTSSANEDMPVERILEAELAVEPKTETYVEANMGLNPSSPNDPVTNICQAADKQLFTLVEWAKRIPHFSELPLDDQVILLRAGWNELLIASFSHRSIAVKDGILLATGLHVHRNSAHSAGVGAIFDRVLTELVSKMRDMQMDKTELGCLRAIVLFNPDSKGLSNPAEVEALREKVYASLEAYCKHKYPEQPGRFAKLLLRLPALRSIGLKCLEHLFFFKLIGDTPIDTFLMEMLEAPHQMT

outcome, inactive:
CCCCCCCC(=O)OCCCCCC
N#Cc1cscn1
C#CC(C)(O)CC(C)C (configuration not stated)
BrCc1cccc(Oc2ccccc2)c1
COC(=O)c1ccc(OC)cc1
Nc1c(S(=O)(=O)O)cc(Br)c2c1C(=O)c1ccccc1C2=O
CCOC(=O)CN
CC(=O)O[C@@H]1CC2CCC1(C)C2(C)C (some centres not stated)
ON=C1CCCCC1
CCCCC1CCC(O)CC1 (configuration not stated)
CC1(C)C2=CCCC(C)(C)[C@]23CC[C@H]1C3
OCc1cccc(Oc2ccccc2)c1
CC(=O)CC(=O)Nc1ccc(C)cc1C
CC(C)(N=C=O)c1cccc(C(C)(C)N=C=O)c1
COCCOCCOCCO
CCOC(=O)C(C#N)=C(c1ccccc1)c1ccccc1
COc1cc(C(C)C)ccc1C
CC=Cc1ccc(OC)c(OC)c1
O=C(CS)OCCOC(=O)CS
CC1(C)CCC[C@]2(C)[C@H]3CCO[C@]3(C)CC[C@@H]12
Clc1cc(Cl)c(-c2c(Cl)c(Cl)cc(Cl)c2Cl)cc1Cl
